# Screening results: PubChem, several laboratories
# An excerpt weighted towards active compounds, which were near 1.5% of everything screened.
# Keap1 Nrf2 FP: inhibitors of human Keap1-Nrf2 protein-protein interaction | Q14145 | 340,000 tested, 0.15% active | inhibition, % at 9.4 µM | Keap1 Kelch-Nrf2 peptide fluorescence polarization, 1536-well; in the data active = inhibition above about 12%;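 also: human Keap1 Kelch domain with fluorescein labeled Nrf2 9mer peptide probe; 0% = neutral control wells and 100% = peptide positive control; higher means more block of Keap1 binding to Nrf2 peptide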
# LANA-H2B inh: blocks KSHV LANA binding to histone H2A/H2B; Q9QR71; cell-free LANA-H2A/H2B peptide, fluorescence polarization; inhibition, % (concentration not given with the values); 320,000 tested, 0.6% active; AID 2629; in the data active = inhibition mostly above about 10%, no sharp cut-off; inactive = mostly below about 6.7%
# Target sequence (Q9QR71 whole entry, looked up): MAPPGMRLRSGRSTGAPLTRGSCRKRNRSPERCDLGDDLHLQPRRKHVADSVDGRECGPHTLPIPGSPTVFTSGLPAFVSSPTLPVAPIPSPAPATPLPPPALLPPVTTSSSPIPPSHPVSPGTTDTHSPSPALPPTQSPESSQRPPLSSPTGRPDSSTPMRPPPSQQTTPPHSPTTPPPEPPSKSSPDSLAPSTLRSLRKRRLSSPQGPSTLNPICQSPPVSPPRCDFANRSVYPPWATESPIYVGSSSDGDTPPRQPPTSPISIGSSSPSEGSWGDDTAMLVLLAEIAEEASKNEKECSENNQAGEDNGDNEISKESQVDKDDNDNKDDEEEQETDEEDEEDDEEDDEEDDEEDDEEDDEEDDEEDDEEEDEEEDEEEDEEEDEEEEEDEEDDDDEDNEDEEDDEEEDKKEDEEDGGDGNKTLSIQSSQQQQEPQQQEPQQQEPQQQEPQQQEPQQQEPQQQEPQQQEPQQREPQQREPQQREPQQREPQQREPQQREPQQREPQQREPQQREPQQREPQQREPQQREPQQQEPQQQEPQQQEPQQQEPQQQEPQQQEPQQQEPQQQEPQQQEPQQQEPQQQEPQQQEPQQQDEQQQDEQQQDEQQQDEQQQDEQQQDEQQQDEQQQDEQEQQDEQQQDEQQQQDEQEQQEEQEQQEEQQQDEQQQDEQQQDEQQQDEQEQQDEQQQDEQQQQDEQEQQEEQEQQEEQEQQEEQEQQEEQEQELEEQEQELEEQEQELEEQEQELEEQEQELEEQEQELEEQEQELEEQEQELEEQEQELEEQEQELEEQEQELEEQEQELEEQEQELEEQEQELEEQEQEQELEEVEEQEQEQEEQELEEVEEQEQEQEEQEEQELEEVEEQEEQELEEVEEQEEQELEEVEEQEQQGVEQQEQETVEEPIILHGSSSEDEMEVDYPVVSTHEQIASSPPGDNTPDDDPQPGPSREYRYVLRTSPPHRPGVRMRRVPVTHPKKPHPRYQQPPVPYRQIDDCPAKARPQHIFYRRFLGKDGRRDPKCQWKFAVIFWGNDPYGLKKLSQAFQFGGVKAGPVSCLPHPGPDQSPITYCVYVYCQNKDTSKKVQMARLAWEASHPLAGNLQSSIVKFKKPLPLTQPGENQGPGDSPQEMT
# GLD-1 TGE inh: GLD-1-TGE RNA interaction inhibition (C. elegans); Q17339; purified GLD-1 + fluorescein TGE RNA, fluorescence polarization; inhibition, % at 5.96 µM; 320,000 tested, 0.44% active; AID 2280;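 active = percent inhibition above a per-plate cutoff, the plate mean of test compounds plus 3 SD, cut at about 30% in these data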;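 also: 0% = DMSO wells with GLD-1 and probe and 100% = wells lacking GLD-1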
# EBV gp42 inh: inhibitors of Epstein-Barr virus glycoprotein 42; Q1HVG2; Fluorescence polarization binding assay, mP read-out; inhibition, % (tested at 21.74 µM); 220,000 tested, 0.42% active; AID 1085; in the data active = inhibition above about 50%
# eLon inh: inhibitors of E. coli Lon protease; inhibition, % at 7.94 µM; 360,000 tested, 0.42% active; purified E. coli Lon protease, fluorescence polarization; in the data active = inhibition above about 13%, passing the limit was not always enough;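 also: 0% = enzyme with probe and DMSO and 100% = no enzyme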
# LANA DNA inh: inhibitors of KSHV LANA C-terminal domain DNA binding | MBP-C-LANA/FAM-LBS DNA binding, fluorescence polarization | inhibition, % at 9 µM | 340,000 tested, 0.078% active | AID 504423;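 active = highest replicate inhibition at or above 60% at 9 µM, even if other replicates fall short; inactive = all replicates below 60% inhibition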;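 also: 0% = neutral control wells and 100% = 4 µM acridine orange control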
# GLD1 RNA confirm: GLD-1 TGE RNA interaction inhibition, confirmation; shares compounds with GLD-1 TGE inh; GLD-1/FL-TGE RNA fluorescence polarization, biochemical; inhibition, % at 5.96 µM; 550 tested, 10% active; AID 2459;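 active = average inhibition across triplicates above the hit cutoff set in the primary screen, cut at about 32% in these data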;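 also: 0% = GLD-1 with RNA probe and DMSO and 100% = wells lacking GLD-1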
# Keap1 TSA: Keap1 (human) Kelch domain binding; shares compounds with Keap1 Nrf2 FP; Keap1 Kelch thermal shift, delta Tm; hits give high values; max delta Tm, degrees C; 400 tested, 8% active; AID 651823; in the data active = max delta Tm above about 0.48 degrees C
# Dye-only ctr: shifts Sypro Orange melt without protein, a false positive; shares compounds with Keap1 Nrf2 FP; Sypro Orange dye-only thermal melt, no protein, delta Tm; top dose 26 µM; delta Tm, degrees C (no concentration beside the values); 140 tested, under 10 active;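 active = at highest dose tested, delta Tm positive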
# E coli Lon conf: E. coli Lon inhibition confirmation; shares compounds with eLon inh; purified E. coli Lon, fluorescence polarization; 1,400 tested, 31% active; inhibition, % at 7.94 µM; in the data active = inhibition above about 16%;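 also: 0% = enzyme with probe and DMSO and 100% = no enzyme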
# * = called active by the depositor; · = not tested or not shown; + = active, no number.
SMILES,Keap1 Nrf2 FP,LANA-H2B inh,GLD-1 TGE inh,EBV gp42 inh,eLon inh,LANA DNA inh,others
Cc1ccccc1-c1ccc2c(c1)CNCc1cnnn1-2,·,·,·,·,1,·,
CC1=C[C@@H]2c3cccc4[nH]cc(c34)C[C@H]2N(C)C1,14*,2,118*,·,116*,17,Keap1 TSA=0;E coli Lon conf=67*
CCOC(=O)c1sc(/N=C/c2c(O)n(-c3ccccc3)c(=O)[nH]c2=O)c(C#N)c1C,-21,-5,-28,-48,-46,-1,
C[C@H]1CN([C@@H](C)CO)C(=O)CCCn2nncc2CO[C@@H]1CN(C)C(=O)Oc1ccccc1,·,·,·,·,6,·,
COC(=O)[C@@]1(C#N)[C@@H]2C=CC(C(C)=O)=CN2[C@@H](C(N)=O)[C@@H]1c1ccc(F)cc1,3,-1,44*,119*,-10,3,GLD1 RNA confirm=97*
O=C(O)c1cccc2c1NC(C(=O)O)C1CC(Sc3ccccc3[N+](=O)[O-])C(Cl)C21 (stereo not given),31*,·,14,15,15,132*,Keap1 TSA=1*
CCN(CC)c1ccc(N=Cc2c(O)n(-c3ccccc3)c(=O)[nH]c2=O)cc1,-7,1,3,-45,-19,2,
Nc1cc(Cl)cc(C(=O)O)c1Cl,4,38*,6,·,-1,0,
COCCNC(=O)Cn1cc(/C=C2\C(=O)NC(=O)N(c3cccc(C)c3C)C2=O)c2ccccc21,20*,-18,-9,·,-128,53,Keap1 TSA=-0.22;Dye-only ctr=-30
CN1C[C@H](CO)C=C2c3cccc4[nH]cc(c34)C[C@H]21,9,2,64*,58*,84*,17,GLD1 RNA confirm=17;E coli Lon conf=7
O=C(NCc1ccc(C(=O)N2CCC3(CC2)OCCO3)cc1)c1ccc2c(c1)OCO2,3,2,7,-5,9,1,
Nc1cc2nc3ccccc3nc2cc1N,3,-1,36*,179*,6,13,GLD1 RNA confirm=61*
CSc1ncc(Cl)c(C(=O)O)n1,-3,-3,6,1,1,-1,
Cn1cccc1/C=C1\C(=O)NC(=O)N(Cc2ccccc2Cl)C1=O,-4,·,·,58*,-38,1,
CCOC(=O)c1c(/N=C/c2c(O)n(-c3cccc(C)c3)c(=O)[nH]c2=O)sc2c1CCCC2,72*,-3,-18,-16,-19,9,Keap1 TSA=-0.08
COc1ccc(-n2c(CNCCc3ccc(C)cc3)nc3ccccc3c2=O)cc1,36*,2,4,·,-5,18,Keap1 TSA=-0.19;Dye-only ctr=-28
CN1Cc2c(c(C#N)c(N)n(C)c2=S)CC1(C)C,16*,10,46*,52*,40*,22,GLD1 RNA confirm=27
Nc1nc(N)c2cnnn2n1,4,·,·,·,-2,-1,
O=C1NC(=S)N(Cc2ccco2)C(=O)/C1=C\c1cccs1,·,·,·,72*,·,·,
CC1=NCCc2c1[nH]c1cc(O)ccc21,102*,142*,+,·,+,168*,Keap1 TSA=-0.16;Dye-only ctr=-36;E coli Lon conf=+
CCn1cc(C=C2C(=O)NC(=O)NC2=O)c2ccccc21,21*,-7,-14,·,-25,29,Keap1 TSA=-0.08
CN(C)[C@@H]1C(=O)C(C(N)=O)=C(O)[C@@]2(O)C(=O)C3=C(O)c4c(O)cccc4[C@@](C)(O)[C@H]3[C@H](O)[C@@H]12,-2,-12,93*,4,37,124*,
Cn1cccc1/C=C1\C(=O)NC(=O)N(CCC2=CCCCC2)C1=O,4,·,·,-54,-23,5,
C=CCn1c(O)c(Cc2ccc(OCC)cc2)c(=O)[nH]c1=O,-4,1,·,·,-3,1,
COc1cc2c(C(=O)O)c(C)n(C)c2cc1Br,-4,-1,11,-14,0,0,
SMILES,Keap1 Nrf2 FP,LANA-H2B inh,GLD-1 TGE inh,EBV gp42 inh,eLon inh,LANA DNA inh,others
CCn1c(O)c(C=Nc2ccc(N3CCOCC3)cc2)c(=O)n(CC)c1=S,-6,3,-37,177*,-32,5,
CCOc1cc(C=C2C(=O)NC(=S)NC2=O)ccc1O,12*,·,·,·,-10,3,
NC(Cc1nc2ccccc2[nH]1)c1ccc(Cl)cc1 (stereo not given),-5,2,5,-6,4,-1,
CS(=O)(=O)c1ccc(C2=C(CNC(=O)c3ccncc3)[C@H]3CC[C@@H](C2)N3Cc2ccccc2)cc1,·,·,·,·,4,·,
COc1ccc(CCn2c(O)c(C=NCCCO)c(=O)[nH]c2=O)cc1OC,-4,-1,4,-17,-9,-1,
COC(=O)C1=C(c2ccc3ccccc3c2)C[C@@H]2CC[C@H]1N2C(=O)NCc1ccc(C(F)(F)F)cc1,0,2,3,·,10,-1,
Cc1cc(N=Nc2ccccc2C)ccc1N,-3,2,3,·,·,-2,
COc1cc2c(C(=O)N3CCN(C)CC3)c(C)n(C)c2cc1Br,1,3,38*,0,20*,8,GLD1 RNA confirm=5
C[C@H](CO)N1C[C@H](C)[C@H](CN(C)C(=O)Oc2cccc3ccccc23)OCc2cnnn2CCCC1=O,·,·,·,·,2,·,
COCCOC(=O)c1c(N)n(Cc2ccccc2)c2nc3ccccc3nc12,0,-1,-8,4,-9,0,
COC1C(C)OC(OC2CC(C)(O)Cc3cc4c(c(O)c32)C(=O)c2c(O)cc3c(c2C4=O)OC2OC3(C)C(O)C(N(C)C)C2O)C(OC)C1(C)OC (stereo not given),-66,·,·,·,+,52,E coli Lon conf=104*
CCOc1cccc(OCC)c2c(C)[n+](CC3CCCO3)c(C)c1-2 (stereo not given),8,-6,32*,9,30,19,
CP(C)(=O)CCC(=O)O,5,0,2,-3,-7,1,
CCOC(=O)C1=C(N)Oc2cc(C)oc(=O)c2C12C(=O)N1c3c(cccc32)C(C)=CC1(C)C (stereo not given),2,6,0,-7,-4,1,
Cc1cccc(NC(=O)[C@@H](NC(=O)N2C[C@H]3C[C@@H](C2)c2cccc(=O)n2C3)C(C)C)c1,-8,3,3,·,1,0,
COc1ccc(CN(CCc2c[nH]c3ccccc23)Cc2ccc(OC)cc2)cc1,-7,·,·,·,-8,0,
